Among the data in ChEMBL document CHEMBL1201862, “PubChem BioAssay data set” (2004) are Potency values, retold here.

Screen size: about 400,000 compounds; about 2,100 (0.53%) were called active. Inconclusive results (about 14%) are left out. No rule for the calls is given here. The full list was thinned out, with actives kept by preference.

The target of this assay is Ataxin-2 (Homo sapiens) (UniProt Q99700). In words: qHTS for Inhibitors of ATXN expression. In kind it is functional.
Ataxin-2 (Homo sapiens), sequence (Q99700 whole entry): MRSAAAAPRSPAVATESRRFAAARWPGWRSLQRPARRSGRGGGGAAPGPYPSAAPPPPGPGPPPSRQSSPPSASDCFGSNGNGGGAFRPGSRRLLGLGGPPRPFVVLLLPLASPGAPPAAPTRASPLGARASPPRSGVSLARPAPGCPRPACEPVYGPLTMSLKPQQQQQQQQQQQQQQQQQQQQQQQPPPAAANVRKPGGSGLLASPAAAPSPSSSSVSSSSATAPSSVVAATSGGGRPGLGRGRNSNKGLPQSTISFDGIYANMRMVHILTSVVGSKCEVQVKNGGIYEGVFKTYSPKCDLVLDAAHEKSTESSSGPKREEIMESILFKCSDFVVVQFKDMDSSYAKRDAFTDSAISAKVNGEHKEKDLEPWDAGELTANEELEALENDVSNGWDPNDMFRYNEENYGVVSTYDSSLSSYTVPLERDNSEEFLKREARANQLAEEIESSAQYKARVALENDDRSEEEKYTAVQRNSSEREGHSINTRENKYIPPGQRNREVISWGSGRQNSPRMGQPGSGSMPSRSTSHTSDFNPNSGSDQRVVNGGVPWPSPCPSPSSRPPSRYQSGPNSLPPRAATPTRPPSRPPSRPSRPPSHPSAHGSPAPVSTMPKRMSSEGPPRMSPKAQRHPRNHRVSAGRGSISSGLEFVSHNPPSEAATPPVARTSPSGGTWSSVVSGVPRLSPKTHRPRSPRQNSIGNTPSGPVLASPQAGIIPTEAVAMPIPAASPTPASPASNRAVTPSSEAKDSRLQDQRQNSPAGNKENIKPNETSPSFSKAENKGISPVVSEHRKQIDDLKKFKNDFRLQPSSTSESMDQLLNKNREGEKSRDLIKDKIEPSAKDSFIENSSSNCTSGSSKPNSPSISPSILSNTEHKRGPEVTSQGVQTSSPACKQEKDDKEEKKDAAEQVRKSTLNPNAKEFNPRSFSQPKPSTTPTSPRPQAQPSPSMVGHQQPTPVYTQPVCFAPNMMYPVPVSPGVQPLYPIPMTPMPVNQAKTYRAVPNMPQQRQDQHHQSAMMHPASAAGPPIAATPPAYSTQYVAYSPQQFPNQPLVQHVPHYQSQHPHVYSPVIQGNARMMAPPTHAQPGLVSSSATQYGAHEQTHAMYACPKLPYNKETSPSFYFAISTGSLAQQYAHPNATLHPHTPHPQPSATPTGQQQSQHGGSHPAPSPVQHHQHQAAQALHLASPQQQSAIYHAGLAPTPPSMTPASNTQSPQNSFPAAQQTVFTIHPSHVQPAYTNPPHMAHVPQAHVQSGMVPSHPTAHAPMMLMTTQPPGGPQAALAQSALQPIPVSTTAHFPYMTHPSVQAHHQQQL
For `CC(C)c1c(C(=O)N/N=C/c2ccco2)nnn1-c1nonc1N`, the Potency entry was “inactive”.

In the case of `CCn1nc(NC(=O)C(C)(C)C)c2cc3cccc(C)c3nc21`, the Potency entry is “inactive”.

In the case of `Cc1cccc2c(SCC(N)=O)nc(-c3ccccc3)nc12`, the Potency result is “inactive”.

Turning to `O=C(CSc1nnnn1C1CC1)N1CCN(c2ccc(O)cc2)CC1`, the Potency result was “inactive”.

On to `Cc1ccc(-c2nnn(CC(=O)N(c3cccc(F)c3)C(C(=O)NC(C)(C)C)c3ccco3)n2)o1` (centres undefined), for which the Potency entry was “inactive”.

On to `Cc1cccc(NC(=O)CSc2nc3ccccc3c3nc(CCn4cncc4C)nn23)c1`, for which the Potency was 31.6 µM (active).

Turning to `Cc1ccc(OCCNC(=O)c2ccccc2F)cc1`, the Potency entry is “inactive”.

In the case of `Cc1cc(=O)oc2cc(NS(=O)(=O)c3ccccc3)ccc12`, the Potency result was “inactive”.

As to `CCN(CC)S(=O)(=O)c1ccc(N2CCCC2)c(NS(=O)(=O)c2cccs2)c1`, the Potency result was “inactive”.

For `CCn1c2ccccc2nc2cc3c(cc21)c(Cl)c(=O)c1ccccc13`, the Potency was 7.94 µM (active).

With `C=CCN1C(=O)/C(=C/c2ccc(OC)cc2)S/C1=N/c1nccs1`, the Potency result was “inactive”.

As for `CCOc1cc(CNCCO)cc(Br)c1OCc1ccc(Cl)cc1Cl`, the Potency was 39.8 µM (active).

On to `CN(Cc1ccccc1)S(=O)(=O)c1ccc(OCC(=O)N2CCC(C(N)=O)CC2)cc1`, for which the Potency entry is “inactive”.

`Cc1cccc(N(CC(O)Cn2c3ccccc3c3ccccc32)S(=O)(=O)c2ccc(F)cc2)c1` (centres undefined): the Potency was 15.8 µM (active).

As for `CC(=O)Nc1c(-c2ccccc2)nc2ccc(Cl)cn12`, the Potency result is “inactive”.

For the compound `CCOc1ccccc1NC(=O)Nc1ccc2nc(N3CCN(C)CC3)cc(C)c2c1`, the Potency is 31.6 µM (active).

Regarding `O=C(c1cccn2c(=O)c3cc(Cl)ccc3nc12)N1CCOCC1`, the Potency result was “inactive”.

`CCN(CC)c1ccc(/C=C/C(=O)C2C(=O)C=C(C)OC2=O)cc1` (centres undefined): the Potency result is “inactive”.

Consider `Cc1ccc(/C=N/Nc2ccc3ccccc3n2)o1`, for which the Potency entry is “inactive”.

`Cc1ccc2sc(N(CCCN(C)C)C(=O)c3ccc(S(=O)(=O)N(C)Cc4ccccc4)cc3)nc2c1C`: the Potency is 31.6 µM (active).

`Cc1nc(=O)c(-c2ccccc2)c(C)n1-c1ccccc1Cl`: the Potency result is “inactive”.

On to `O=C(COC(=O)c1cccnc1)NC1CCCc2ccccc21` (centres undefined), for which the Potency result is “inactive”.

Regarding `Cn1c2ccccc2c(=O)c2cc(NCCCN3CCOCC3)ccc21`, the Potency entry is “inactive”.

Take `COc1ccc(C2CC(c3cccc(F)c3)=NN2c2ccc(S(N)(=O)=O)cc2)cc1` (centres undefined): the Potency entry was “inactive”.

As to `CC(C)C[C@H](N)c1nnc(S(=O)(=O)Cc2ccc(F)cc2)o1`, the Potency was 31.6 µM (active).

For the compound `O=C(CCCCl)Oc1ccc2cc(-c3ccc4ccccc4n3)c(=O)oc2c1`, the Potency entry was “inactive”.

Turning to `CCOC(=O)C1CCN(Cc2ccc3ccccc3c2)CC1`, the Potency entry was “inactive”.

For the compound `Cc1cccc(NC(=O)c2nc(S(=O)(=O)Cc3ccccc3)ncc2Cl)c1`, the Potency was 35.5 µM (active).

Regarding `COCCCNC(=O)CN1C(=O)c2cccc3cccc1c23`, the Potency result was “inactive”.

Consider `Cc1ccc(C(=O)c2no[n+]([O-])c2C(=O)c2ccc(C)cc2)cc1`, for which the Potency was 31.6 µM (active).

On to `Cc1cc2nc3c(=O)n(Cc4ccccc4)c(=O)[nH]c3nc2cc1N`, for which the Potency result is “inactive”.

As for `COc1ccc(-c2csc(-c3cccs3)n2)cc1OC`, the Potency result is “inactive”.

Regarding `COc1cc(C(=O)NCCCNc2nc3cc(C)c(C)cc3cc2C#N)cc(OC)c1OC`, the Potency result was “inactive”.

As for `CN1CCCN(C(=O)/C=C/c2ccc(Cl)cc2Cl)CC1`, the Potency entry was “inactive”.

As to `Cc1ccccc1/C=C/c1cccc[n+]1C`, the Potency result is “inactive”.

For the compound `CN(C)c1ccc(-c2[nH]nc(O)c2NC(=O)c2ccccn2)cc1`, the Potency is 25.1 µM (active).

Turning to `COc1cccc(CNC(=O)C2CCN(c3nnc(N4CCCC4=O)s3)CC2)c1`, the Potency entry was “inactive”.

For `N#C/C(=C(/O)COC(=O)CCCNC(=O)c1ccc(Cl)cc1)c1nc2ccccc2[nH]1`, the Potency is 25.1 µM (active).

As for `CCc1cc2c(COC(=O)CCNS(=O)(=O)c3cccc(C(F)(F)F)c3)cc(=O)oc2cc1O`, the Potency result is “inactive”.

As to `Fc1ccc(C2=CC(c3ccc(Br)o3)n3ncnc3N2)cc1` (centres undefined), the Potency entry is “inactive”.

With `C[C@]12c3[nH]c4ccc(Cl)cc4c3CCN1C(=O)[C@@H](CC(=O)NCc1cccc(C(F)(F)F)c1)C[C@@H]2C(=O)N1CCCCC1`, the Potency was 35.5 µM (active).

As for `CC(C)N(C(=O)[C@H]1CC(CC(=O)NCc2cccc(C(F)(F)F)c2)C(=O)N2CCc3c([nH]c4ccccc34)[C@]12C)C(C)C` (some centres undefined), the Potency is 39.8 µM (active).

Consider `O=S(=O)(Nc1ccccc1N1CCOCC1)c1ccccc1C(F)(F)F`, for which the Potency result was “inactive”.

Regarding `Cc1cccc(C)c1OCCn1c(C2CC(=O)N(Cc3ccc(F)cc3)C2)nc2ccccc21` (centres undefined), the Potency was 39.8 µM (active).

In the case of `Cc1c(Cc2ccccc2)c(=O)oc2cc(O)cc(O)c12`, the Potency entry is “inactive”.

Consider `O=[N+]([O-])c1cc([N+](=O)[O-])c2[nH]nc(-c3ccccc3)c2c1`, for which the Potency entry is “inactive”.

In the case of `Cc1c(O[C@@H]2O[C@H](CO)[C@@H](O)[C@H](O)[C@H]2O)ccc2c1oc(=O)c1ccccc12`, the Potency result was “inactive”.

Turning to `CCCCCCc1cc2cc(-c3nnc(-c4ccccc4)o3)c(=O)oc2cc1O`, the Potency entry was “inactive”.

Turning to `Cc1ccc(S(=O)(=O)Nc2cc(C)c(O)c(Sc3nnc(C)[nH]3)c2)cc1`, the Potency entry was “inactive”.

With `Cc1cc(C)n(-c2ccc(C(=O)Nc3ccc(C)c(S(=O)(=O)N4CCOCC4)c3)cc2)n1`, the Potency is 12.6 µM (active).

As to `CCCn1c(CNC(=O)c2cccs2)nc2ccccc21`, the Potency result is “inactive”.

In the case of `CCOc1cc(NC(=O)c2ccccn2)c(OCC)cc1NC(=O)c1ccc(OC)cc1`, the Potency entry is “inactive”.

For the compound `CCn1c(SCc2ccc(F)cc2)nc2c(c1=O)SCC2`, the Potency entry was “inactive”.

Consider `COc1cc(/C=C/c2nc3ccccc3s2)cc(OC)c1O`, for which the Potency entry was “inactive”.

Regarding `Cc1cc(-c2onc3ccc(Cl)cc23)ccc1O`, the Potency entry was “inactive”.

Turning to `CN(/N=C/c1cc(Br)cc(Br)c1O)c1cccc(C(F)(F)F)n1`, the Potency entry was “inactive”.

Take `CC1=C(C)C(C)=C(C#N)C(=C(C#N)C#N)N1`: the Potency entry is “inactive”.

For `CCOc1ccccc1N(C(C)=O)S(=O)(=O)c1ccc(Cl)cc1`, the Potency result is “inactive”.

As for `COC(=O)NCC(c1cccnc1)N1CCN(c2ccccc2)CC1` (centres undefined), the Potency result was “inactive”.

With `O=C(O/N=C1\CCS(=O)(=O)c2sccc21)c1ccccc1`, the Potency result is “inactive”.

For `CNC(=O)/C(C#N)=C/c1ccc(-c2nc3ccccc3s2)o1`, the Potency result is “inactive”.

For the compound `Cc1nc2ccc(C(=O)Nc3cccc(OCC(=O)N(C)C)c3)cn2c1N(C)CC1CCCCC1`, the Potency was 35.5 µM (active).

Regarding `COCCn1/c(=N/C(=O)c2cc(-c3cccs3)nc3ccccc23)sc2cc(S(N)(=O)=O)ccc21`, the Potency entry was “inactive”.

As for `O=C(Nc1ccccc1F)C(=Cc1sc(N2CCOCC2)nc1-c1ccccc1)C(=O)Nc1ccccc1F`, the Potency entry was “inactive”.

With `CN(C)C=O.CN(C)c1ccc(/C=C/c2nc3ccccc3c(=O)n2-c2ccc(C(=O)O)cc2)cc1`, the Potency result is “inactive”.

Regarding `COc1ccc(C(=O)CC2(O)C(=O)N(Cc3cccc(C(F)(F)F)c3)c3ccccc32)cc1` (centres undefined), the Potency was 39.8 µM (active).

As to `COc1cc2c(cc1NC(=O)COC(=O)/C=C/c1ccccc1)oc1ccccc12`, the Potency was 17.8 µM (active).

On to `CCN(CC)c1ccc2cc(C(N)=O)/c(=N\NC(=O)c3ccncc3)oc2c1`, for which the Potency entry was “inactive”.

`COc1ccccc1N1CCN(c2nc(CNC(=O)c3ccc4c(c3)OCO4)nc3ccccc23)CC1`: the Potency was 28.2 µM (active).

Consider `O=C1OCCN1C(=O)[C@H]1[C@H](c2ccc(F)cc2)C(c2ccc(F)cc2)=NN1c1ccccc1`, for which the Potency result is “inactive”.

On to `CCCCNc1c(-c2ccc(OC)c(SC(C)CC)c2)nc2cnccn12` (centres undefined), for which the Potency result was “inactive”.

As to `CCN(c1ccc(N/C=C2/C(=O)N(Cc3ccc(OC)cc3)C(=O)c3ccccc32)cc1)C(C)C`, the Potency result was “inactive”.

Turning to `Cc1cc(C(=O)N/N=C/c2cc(Br)cc(Br)c2OC(=O)c2cccc(F)c2)[nH]n1`, the Potency entry was “inactive”.

In the case of `CCN1C(=O)c2cccc3c(S(=O)(=O)N4CCNCC4)ccc1c23`, the Potency entry was “inactive”.

`Cc1nn(C)cc1N1C(=O)c2cccc3c(N)ccc(c23)C1=O`: the Potency result was “inactive”.

Consider `Cc1ccc(-n2c(S)nnc2Cn2c(C)nc3ccccc32)cc1`, for which the Potency entry is “inactive”.

As to `COc1ccc(C2C=C(c3ccccc3)Nc3nc(NC(=O)c4ccc(C)cc4)nn32)cc1` (centres undefined), the Potency result is “inactive”.

`CCC(=O)Nc1cc2nc(O)cc(C)c2cc1C`: the Potency entry was “inactive”.

As for `COCCNc1nc(NCc2ccc(NC(C)=O)cc2)c2sc(-c3ccccc3)cc2n1`, the Potency is 31.6 µM (active).

For the compound `O=C(N=Nc1c(O)[nH]c2ccc(Br)cc12)c1ccccc1-n1cccc1`, the Potency is 17.8 µM (active).

As for `COc1cccc(-c2nc(SCC(=O)Nc3nc(-c4ccccc4)c(C)s3)nc(O)c2C#N)c1`, the Potency result was “inactive”.

With `CCOC(=O)c1[nH]c2ccc(F)cc2c1NC(=O)CN1CCN(C/C=C/c2ccccc2)CC1`, the Potency was 39.8 µM (active).

On to `COC(=O)/C=C1/SC(NNC(=O)c2ccc(Cl)cc2Cl)=NC1=O`, for which the Potency result was “inactive”.

As for `Brc1ccc(N/N=C(/N=Nc2nn[nH]n2)c2ccccc2)cc1`, the Potency was 35.5 µM (active).

Consider `COC(=O)c1c(C)nc(C)c(C(=O)OC)c1-c1ccc(OC)cc1`, for which the Potency result is “inactive”.

Turning to `Cn1c(C(=O)N2CCN(C(=O)c3ccco3)CC2)cc2c(=O)n3ccccc3nc21`, the Potency result is “inactive”.

Regarding `COC(=O)c1cc(-n2cccc2)ccc1N1CCOCC1`, the Potency result is “inactive”.

Regarding `O=C(c1cccc(F)c1)N1CCCC(C(=O)N2CCN(c3ccccc3)CC2)C1` (centres undefined), the Potency entry was “inactive”.

With `CCOC(=O)c1cc2c(=O)n3ccccc3nc2n(Cc2ccco2)/c1=N/C(=O)c1ccccc1OC`, the Potency result was “inactive”.

For the compound `Nn1c(SCC(=O)Nc2c(F)cc(F)cc2Br)nnc1C1CCCCC1`, the Potency entry is “inactive”.

As for `CCN1CCc2c(C#N)c(N3CCOCC3)nc(NCCO)c2C1`, the Potency entry was “inactive”.

With `COCc1cc(C)nc2sc(C(=O)Nc3nccs3)c(N)c12`, the Potency entry was “inactive”.

For `Cc1cccc(NC(=O)CNC(=O)Cn2ncc(Cl)c(Cl)c2=O)c1C`, the Potency is 21.2 µM (active).

In the case of `CC(C)C[C@H]1CN=C(Nc2ccccc2)N1CCCC1CCCCC1`, the Potency is 22.4 µM (active).

With `CN1CCN(/N=C/c2ccc(-c3ccc([N+](=O)[O-])cc3Cl)o2)CC1`, the Potency entry was “inactive”.

`O=C(O)c1cccc(N2C(=O)c3cc4cccc(Br)c4cc3C2=O)c1`: the Potency result is “inactive”.

Regarding `O=C1/C(=C/c2ccccc2Cl)SC(=S)N1CCCC(=O)N(CCO)c1ccccc1`, the Potency was 31.6 µM (active).

With `Cc1noc(C)c1COc1ccc(C(=O)OCC(=O)Nc2ccc(S(N)(=O)=O)cc2)cc1`, the Potency result was “inactive”.

On to `COc1ccc(C(=O)OCC(=O)c2c[nH]c3ccccc23)c(OC)c1`, for which the Potency entry was “inactive”.

Regarding `O=C(NCCN1CCCOC1=O)C(=O)NCCN1CCCOC1=O`, the Potency entry was “inactive”.

For the compound `Cc1c(Cl)cccc1N(CC(=O)NC(C)c1ccccc1)S(C)(=O)=O` (centres undefined), the Potency result was “inactive”.

`CCOC(=O)c1cc(C(=O)OCC)c2ccccn2c1=O`: the Potency result was “inactive”.

Take `CCOc1cc(C(N)=O)cc(Br)c1OCc1ccccc1`: the Potency entry was “inactive”.

Consider `Oc1nc(-c2ccccn2)nc2sc(-c3ccccc3)cc12`, for which the Potency result is “inactive”.
